# ALOX12 inhib: 12-hLO (ALOX12) enzyme inhibition | purified 12-hLO, xylenol orange hydroperoxide absorbance | Potency, µM (doses to about 57.1 µM), without a hit: at the top dose activity change, negative = inhibition, hits mostly inhibitors | P18054 | AID 1452 | 150,000 compounds, 0.12% hits; active = well fitted inhibition curve with a large enough effect; inconclusive = small, poorly fitted or top-dose-only effect; note: potency is the fitted concentration of half-maximal effect; nearly all actives have a fitted effect of over 55% in size
#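 Purified human 12hLO (150 nM), preincubated 15 min with compound, then 40 uM arachidonic acid for 30 min, room temperature, Hepes pH 7.0 with 0.01% Triton X-100. Hydroperoxide detected by ferrous iron/xylenol orange; 573/405 nm absorbance ratio gives reaction progress.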
# HPGD inh: inhibitors of human 15-hydroxyprostaglandin dehydrogenase (HPGD) | P15428 | purified HPGD, NADH fluorescence kinetic, PGE2 substrate | Potency, µM, for inactives: top-dose activity change, negative = inhibition, most hits filed as inhibitors | 150,000 compounds, 4.3% hits | AID 894; note: potency is the fitted concentration of half-maximal effect
#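 NADH formation kinetics: reaction with 30 uM PGE2 and 1 mM NAD+ (final), 20 nM enzyme, Tris-HCl pH 8 with Tween 20, after 15 min compound preincubation at room temperature. Fluorescence change, last versus first of five reads.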
# LMNA splice mod: LMNA splicing modulation; Potency, µM (titrated, usually from 46.1 µM), inactives show at the top dose ratio change, negative = inhibition, actives largely listed as inhibitors; HeLa LMNA splicing GFP/RFP minigene ratio, 48 h; 200,000 compounds, 0.01% hits; active = well fitted inhibition curve with a large enough effect in the signal ratio, with a control signal flat, not every such curve was filed as active; inconclusive = small, poorly fitted or top-dose-only effect, or effect the other way, or a change in a side signal; the % refers to the signal ratio; note: potency is the fitted concentration of half-maximal effect
#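 S3 HeLa stable clones carrying a lamin A-EGFP splicing minigene plus DsRed2 were seeded at 600 cells/well in Opti-MEM with 2% FBS, pin-dosed and incubated 48 h at 37°C. Acumen cytometry (488 nm) gave the GFP/RFP total-intensity ratio.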
# ALDH1A1 inh: blocks purified human ALDH1A1 activity | 220,000 compounds, 7.3% hits | Potency, µM (top dose mostly 75.3 µM), without a hit: top-dose activity, negative = inhibition, most hits filed as inhibitors | Purified ALDH1A1, NADH fluorescence, propionaldehyde substrate | P00352;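 note: potency is the fitted concentration of half-maximal effect; plate controls were no enzyme wells and a reference inhibitor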
# Target sequence (P00352 whole entry, looked up): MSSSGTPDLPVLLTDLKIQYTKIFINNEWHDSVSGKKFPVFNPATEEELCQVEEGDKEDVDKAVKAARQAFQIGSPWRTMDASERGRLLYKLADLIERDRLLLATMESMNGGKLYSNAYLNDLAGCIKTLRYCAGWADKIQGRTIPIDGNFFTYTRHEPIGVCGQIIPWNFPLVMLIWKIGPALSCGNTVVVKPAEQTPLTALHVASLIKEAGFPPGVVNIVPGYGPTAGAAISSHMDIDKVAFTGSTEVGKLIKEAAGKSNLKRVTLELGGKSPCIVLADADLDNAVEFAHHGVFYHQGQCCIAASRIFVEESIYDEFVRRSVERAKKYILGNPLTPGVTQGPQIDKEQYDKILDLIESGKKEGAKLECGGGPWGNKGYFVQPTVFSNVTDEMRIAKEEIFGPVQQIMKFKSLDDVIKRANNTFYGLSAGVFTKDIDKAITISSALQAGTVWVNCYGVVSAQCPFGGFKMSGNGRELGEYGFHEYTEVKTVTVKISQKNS
# PNC inhibitor: perinucleolar compartment assembly inhibition | PC3M PTB-GFP, PNC prevalence imaging, 16 h; active compounds read low | activity change (PNC), negative = inhibition, % at 10 µM | 140,000 compounds, 3.1% hits | AID 2417;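 active = readout at or below -70, meaning at least 70% loss of cells showing the perinucleolar compartment, a nuclear body marking cancer cells; inconclusive = readout between -30 and a set limit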;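 note: plate controls were DMSO wells for no effect and camptothecin positive control wells for full effect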
#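 Compounds are pinned in duplicate onto adhered PC3M cells stably expressing GFP-tagged PTB and incubated 16 h at 37 C. Cells are then fixed, nuclei stained with Hoechst, and PNC-positive cells counted.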
# * marks the source's active call; other numbers are inactive results; u = inconclusive; x = no result shown; [ ] = dose if it differs, or a comment. Only some compounds are listed: those with a hit (about 10% of all), similar ones and a draw of the others. Unless noted, calls come from the whole dose curve; as a rule, active = well fitted inhibition curve with a large enough effect (not every such curve was filed as active); inconclusive = small, poorly fitted or top-dose-only effect, or another doubt; inactive = no such curve, though single readings can be large or run the other way. Unless noted, % is set by controls: 0 for no effect and ±100 for the full control effect.
SMILES,ALOX12 inhib,HPGD inh,LMNA splice mod,ALDH1A1 inh,PNC inhibitor
C/C(=N\Nc1ccc(F)cc1F)c1ccc(F)cc1,u,-6.7%,11.1%[0.0737 µM],u,74.6
COc1ccc(NCc2nnc(SCC(=O)Nc3cc(C)cc(C)c3)o2)cc1,-3.7%,-29.4%,7.9%,3.16µM*,24.6
O=C(OCC(=O)N1CCN(C(=O)c2ccco2)CC1)c1ccccc1O,3.4%,-5.5%,9.7%,-1.2%,13.9
CSc1nc(N)c2ncn([C@@H]3O[C@H](COP(=O)(O)OP(=O)(O)OP(=O)(O)O)[C@@H](O)[C@H]3O)c2n1,x,x,x,7.3%,x
S=c1[nH]nc(Cc2cccc3ccccc23)o1,-1.6%,u,8.9%,10µM*,u
Cc1ccc(NC(=O)CN2C(=O)COc3ccc(S(=O)(=O)NC4CCCC4)cc32)cc1N(C)C,x,x,5.7%[46 µM],x,x
O=C(/C=C/c1ccccc1)NC(=S)NNC(=O)c1cccnc1,-2.5%,-19.9%,u,-7.6%,29.6
O=C(CSc1nnc2scc(-c3ccccc3)n12)Nc1nsc(-c2ccccc2)n1,-8.3%,u,u,u,3.4
CCn1c(CC(=O)Nc2cccc(Cl)c2Cl)nnc1SCCOc1ccc(OC)cc1,-1.2%,-5.1%,5.0%,14.1µM*,8.0
Cc1cc(NS(=O)(=O)c2ccc(NC(=S)NC(=O)c3ccc(C(C)(C)C)cc3)cc2)no1,-0.6%,17.8µM*,u,12.6µM*,31.6
O=C(CN(c1ccccc1)S(=O)(=O)c1ccccc1)N1CCN(Cc2ccc3c(c2)OCO3)CC1,-4.2%,-1.9%,-7.9%,-2.7%,-87.8*
CCc1ccccc1NC(=O)N1CCc2cc(OC)c(OC)cc2C1CC(=O)OC (centres undefined),x,x,-8.9%[46 µM],x,x
C=CCn1c(COc2ccc(Cl)cc2)nnc1SCC(=O)c1c(N)n(C)c(=O)n(C)c1=O,x,x,x,18.9%,x
Cc1ccc(Cn2ccsc2=NC(=O)CCl)cc1,x,x,-0.9%[46 µM],10µM*,x
Cc1cc(=O)[nH]c(SCC(=O)N2CCCc3ccccc32)n1,-2.6%,-9.2%,-0.3%,-1.4%,-100.0*
COc1ccc(NC(=S)Nc2ccc(OCc3ccccc3)cc2)cc1OC,u,-15.1%,u,17.8µM*,79.6
Clc1ccc(C2=NNC(=NCc3ccc4c(c3)OCO4)SC2)cc1,-1.7%,x,-12.3%,22.4µM*,u
Cc1cccc(N2CC3=C(C2=O)C(c2ccccc2)NC(=O)N3C)c1 (centres undefined),-3.0%,-6.8%,2.5%,-8.0%,-81.1*
O=C(O)[C@@H]1[C@@H]2C[C@H]3c4[nH]c5ccccc5c4CCN3C[C@@H]2CC[C@@H]1O,-1.0%[25.6 µM],-25.7%,u,-3.3%[20.9 µM],x
O=C1CC(SC2=NCCS2)C(=O)N1c1ccc(Br)cc1 (centres undefined),1.9%,-10.1%,-1.9%,7.94µM*,u
CC(=O)Nc1ccc(C(=O)CSc2nnc3cc(C)c4ccccc4n23)cc1,x,x,6.0%[46 µM],x,x
CCOc1ccc(S(=O)(=O)NN)cc1,-2.8%,-0.8%,-5.8%,2µM*,-25.4
CC(C)[C@@H](CC(=O)N[C@@H]1CCCC[C@H]1C(=O)N[C@H](CC(=O)N[C@@H](CCC(=O)O)CC(=O)O)Cc1ccccc1)NC(=O)C[C@H](Cc1c[nH]c2ccccc12)NC(=O)[C@@H]1CCCC[C@H]1N,0.2%,-0.7%,x,u,x
Cc1ccc(C(=O)ONc2ccc(N=O)cc2)cc1,-1.0%,-5.9%,-7.7%,u,-117.0*
O=C(NCc1ccco1)C1(c2ccc(Br)cc2)CCCC1,7.5%,-16.1%,8.9%,0.178µM*,8.6
SMILES,ALOX12 inhib,HPGD inh,LMNA splice mod,ALDH1A1 inh,PNC inhibitor
c1ccc(CSc2ncnc3c2cnn3-c2ccccc2)cc1,0.5%,25.1µM*,-9.7%,u,-10.8
COC1=C[C@@H](C)C2CC3OC(=O)C[C@H]4C(C)=C(OC)C(=O)C([C@@]2(C)C1=O)[C@@]34C (some centres undefined),x,-6.6%,x,4.0%,x
CCCC(=O)NC(=S)Nc1ccc(Cl)cn1,-4.2%,-14.0%,8.4%,25.1µM*,37.6
Cc1cccc(C(=O)N2CCN=C2SCc2ccc([N+](=O)[O-])cc2)c1,x,x,2.0%[9.22 µM],u,x
CCn1c(SCC(=O)c2ccc(OC)cc2)nnc1C(C)NC(=O)c1ccc(OC)cc1 (centres undefined),7.6%,-16.5%,0.4%,11.9µM*,-17.6
Cc1cccc(-n2cc(CNCCN3CCOC3=O)c(-c3cccc(F)c3)n2)c1,x,x,x,0.4%,x
O=C(O)c1ccc(CSc2nnnn2C2CCCCC2)cc1,26.9%,-20.9%,-8.0%,17.8µM*,u
O=C(Nc1ccc2c(c1)OCCO2)C1CCN(C(=O)c2ccc([N+](=O)[O-])cc2)CC1,x,x,x,-6.1%,x
O=C(CCCNS(=O)(=O)c1cccc2nsnc12)NCc1ccc(F)cc1,1.8%,-16.9%,-7.6%,u,33.7
